Measurements: PubChem BioAssay AID1022 (Emory University Molecular Libraries Screening Center, 2008)
Out of some 220,000 compounds screened, about 3,300 (1.5%) were called active.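 How the source made its calls: active means compounds that cut the protein-peptide binding signal by more than 50% relative to plate controls in a single-dose test; inactive means the rest.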 This excerpt belongs to a sample that is enriched for actives.

molecular target: Induced myeloid leukemia cell differentiation protein Mcl-1 (Homo sapiens) (UniProt Q07820); experiment: disruptors of Mcl-1 and Noxa BH3 peptide – biochemical, TR-FRET, 1536-well, primary screen (AID 1022); conditions: TR-FRET Mcl-1/Noxa peptide binding, 2 h; at 21.7 µM; active compounds read high;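 further: His-tagged Mcl-1 with rhodamine Noxa BH3 peptide and terbium anti-His antibody; 0% = Mcl-1 plus Noxa peptide wells and 100% = peptide-only wells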
Sequence (Q07820 whole entry, looked up): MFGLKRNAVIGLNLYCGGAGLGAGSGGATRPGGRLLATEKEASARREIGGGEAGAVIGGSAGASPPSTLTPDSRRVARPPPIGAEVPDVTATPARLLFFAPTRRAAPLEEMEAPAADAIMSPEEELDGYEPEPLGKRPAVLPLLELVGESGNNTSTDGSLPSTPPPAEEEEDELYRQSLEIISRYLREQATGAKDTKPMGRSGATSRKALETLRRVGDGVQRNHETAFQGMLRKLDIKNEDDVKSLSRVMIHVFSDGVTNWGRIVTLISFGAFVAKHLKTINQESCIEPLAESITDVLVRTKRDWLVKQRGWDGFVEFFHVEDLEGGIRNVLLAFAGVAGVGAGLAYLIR

inhibition, inactive:
O=C(NCCCc1ccccc1)C1CCC(CNc2c(N3CCCCC3)c(=O)c2=O)CC1 (centres undefined) -3.38%
CCN1C(=O)/C(=c2\s/c(=C3\Sc4ccccc4N3C)c(=O)n2C)N(C)C1=S 46.4%
Cc1nc(N)sc1N=Nc1c(C)n(C)n(-c2ccccc2)c1=O 13%
Cc1ccccc1NC(=S)Nc1cccc([N+](=O)[O-])c1 11.3%
C/C=C/C(=O)Nc1ccc(N2CCN(c3ccc(C(F)(F)F)cn3)CC2)nc1 4.65%
O=C(Nc1nnc(SCc2ccccc2)s1)c1ccco1 -9.36%
Cc1ccc(-c2csc(-c3cc(C)on3)n2)cc1 -2.5%
O=C(CCc1ccccc1)Nc1cccc(-c2nnc(-c3ccco3)o2)c1 14.2%
COc1ccc(CCNC(=O)C2CC3Cn4c(nc5cc(C)c(C)cc54)C3N2C)cc1 (centres undefined) -4.09%
O=C(NCc1ccccn1)c1cc(-c2ccccc2Cl)on1 8.56%
Fc1ccc(NC(=S)N2CCc3[nH]c4ccccc4c3C2)cc1 14.9%
Cc1cc(C)n(C(=O)c2ccc(S(=O)(=O)N3CCCC3)cc2)n1 7.15%
CC(NC(=O)C(=O)Nc1nccs1)c1ccccc1 (centres undefined) -15.7%
N#Cc1c(C(F)(F)F)cc(-c2cccs2)nc1N1CCCCC1 -6.66%
Cc1ccc(NC(=O)COC(=O)CCc2nc3ccccc3n2-c2ccccc2)c(C)c1 4.37%
CC(=O)Nc1cccc(C(=O)Nc2nc(C)cs2)c1 18.4%
CC1CCN(Cc2nc(-c3ccc(Cl)cc3)no2)CC1 11%
COc1cccc(C(=O)n2ccc(-c3cccs3)n2)c1 1.68%
O=C(Nc1cccc2c1N(C(=O)c1ccco1)CCC2)c1ccco1 18.1%
CCOC(=O)c1cnc2[nH]c3ccccc3n2c1=O 22%
O=C(NCc1cc(C(F)(F)F)cc(C(F)(F)F)c1)C1CC(c2cccc(F)c2)=NO1 (centres undefined) -14.9%
O=C(NCCc1c[nH]c2ccc(Cl)cc12)c1ccc([N+](=O)[O-])cc1 27.8%
O=C(Nc1ccc(F)cc1F)N1CCCN(CCOc2ccccc2)CC1 9.38%
C=CC(COCc1ccccc1)N(Cc1ccccc1)S(=O)(=O)c1ccccc1Br (centres undefined) -9.99%
CC(C)(C)c1ccc(/C=C2\Oc3c(ccc(O)c3CN3CCN(CCO)CC3)C2=O)cc1 23.9%
C/C=C(/C)C(=O)Nc1cccc(C2=NOC3(C2)C[C@@H](C(N)=O)N(C(=O)C2(C)CC2)C3)c1 (some centres undefined) 10.3%
Cc1ccc(C)c2[nH]c(=O)c(CN(Cc3cccnc3)C(=S)NCc3ccco3)cc12 4.29%
CC1=CC(C)(C)NC(=S)N1NC(=O)c1ccccc1Cl 5.81%
Cc1nn(Cc2ccc(Cl)cc2)c(Cl)c1/C=N/NC(=O)CNc1ccccc1F 5.98%
Cc1ccc(N2C(=O)CC(Nc3cccc4ccccc34)C2=O)cc1 (centres undefined) -23%
O=C(Nc1nnc(SCc2c(Cl)cccc2Cl)s1)c1cccc([N+](=O)[O-])c1 27.4%
COc1cc(C=O)ccc1Oc1nnnn1-c1ccccc1 -17.8%
COc1ccc2c(CN3CCN(S(=O)(=O)c4cccs4)CC3)cc(=O)oc2c1 -3.37%
Nc1ncc(-c2cc3ccccc3oc2=O)s1 21.7%
Cc1c(C)c(C)c2[nH]c(=S)[nH]c2c1C 2.53%
O=C(Cn1nnc(N2CCCCC2)n1)c1ccc(Cl)c(Cl)c1 13.1%
COc1ccc(-c2csc(Nc3ccccn3)n2)cc1 19.1%
Nc1c(C(=O)c2cccs2)sc2nsc(SCCN3CCCCC3)c12 -16.9%
O=C(Nc1ccc(N2CCOCC2)nc1)c1c(F)cccc1F 25.6%
O=C(NCCN1CCOCC1)c1ccc2c(c1)N(Cc1ccc(Cl)cc1)CCS2 16.4%
COC(C[C@H](O)CC(=O)COCc1ccccc1)OC 3.71%
COc1cccc(OC)c1CN(C)C(=O)c1cnccc1C(F)(F)F -21.5%
Cc1c(NC(=O)/C=C/C(=O)O)cccc1[N+](=O)[O-] -3.3%
Cc1cc(C(=O)NNS(=O)(=O)c2ccccc2C(F)(F)F)nn1C(C)(C)C -0.45%
O=C(Cn1cnc2c(cnn2-c2ccccc2)c1=O)NCc1ccccc1 6.36%
CCOC(=O)C1C(c2ccc(OC)c(OC)c2)c2c([nH][nH]c2=O)CC1(C)O (centres undefined) -16.2%
Cc1nc(CNS(=O)(=O)c2cc([N+](=O)[O-])ccc2C)cs1 -0.49%
Cc1ccc(S(=O)(=O)NNC(=S)NC(C)(C)C)cc1 -14.3%
Fc1cc(F)c2nc(Nc3nc4c(F)cccc4s3)sc2c1 -45.8%
COc1cc(OC)c(C(=O)Nc2ccccc2-c2ccccc2)cc1OC 2.98%
O=C(O)c1ccc2c(c1)C(=O)N(NC(=O)c1ccc(O)cc1)C2=O 12.9%
N#CC1=C(N)Oc2c(ccc3cccnc23)C1c1ccncc1 (centres undefined) -11.2%
NC(=O)N/N=C\c1cccs1 -22.2%
COCCN1C2=C(COC(C)(C)C2)C(=S)NC1c1ccccc1 (centres undefined) 1.37%
CCOc1cccc(/C=N/N2C(=O)CSC2=S)c1O 37.8%
O=C(N/N=C/c1ccccn1)c1cccnc1 -27.9%
CCOc1ccc(N=C2SC(C(=O)O)CC(=O)N2C)cc1 (centres undefined) 16.1%
O=C(NCC1CCCO1)/C(=C\c1ccco1)NC(=O)c1ccccc1 (centres undefined) 4.51%
CCCCNC(=O)OCCSCCS(=O)(=O)c1ccc(Cl)cc1 -6.78%
Cc1ccc(OC(=O)c2c(C)nn(-c3ccccc3)c2C)cc1 -10.1%
CC(C)NC(=O)NNc1c(Cl)cncc1Cl 3.37%
CNC1(c2nnnn2-c2c(C)cccc2C)CCOC(C)(C)C1 (centres undefined) -14.2%
O=C(NNC(=O)c1cnccc1C(F)(F)F)c1ccc(Cl)cc1 11.9%
Cc1ccc(SCC(=O)c2sc(-c3ccccc3)nc2C)cc1 12%
Cc1ccc(C)c2c1cc(C)c1nnc(SCC(=O)Nc3cccc(C(=O)O)c3)n12 4.65%
CC[C@H]1CN2CCc3cc(OC)c(OC)cc3[C@@H]2C[C@@H]1C[C@H]1NCCc2cc(OC)c(OC)cc21 22.4%
CCOC(=O)Cn1c(N)c(C(=O)OC)sc1=S 5.93%
NC(=S)Nc1c(Cl)cccc1Cl -2.54%
C/C(=N\NC(=O)CC(C)C)c1c(C(F)(F)F)[nH]n(-c2nc3ccccc3s2)c1=O -81.1%
CC(C)Cc1ccc(C(C)C(=N)N)cc1 (centres undefined) 4.15%
Cc1ccc(Nc2nc(Cl)c(C=O)s2)cc1 10.2%
COC(=O)c1scc(C)c1NC(=O)CSc1ccc(Cl)cc1 2.67%
COc1ccc(CC(=O)NCC(=O)N/N=C/c2cc(Br)ccc2OC)cc1 0.9%
Cc1ccc2cc(/C=N/Nc3ccc(C(=O)O)cc3)c(Cl)nc2c1 32.8%
O=C(c1ccco1)N1CCN(CCOc2ccccc2)CC1 10.5%
Cc1oc(C(N)=O)cc1COc1ccc(C(N)=O)cc1 7.05%
CCOC(=O)c1sc2nc(CSCC(=O)OCc3ccc(C(=O)OC)o3)[nH]c(=O)c2c1C 11.7%
Cc1cc(-c2n[nH]c(=S)n2/N=C/c2ccco2)n[nH]1 5.82%
CCn1c(CN2C(=O)CSc3ccccc32)n[nH]c1=S -15.7%

inhibition, active:
CCOc1ccc(N=C2NC(=O)S/C2=C\c2ccc(O)cc2)cc1 98.8%
Cc1ccc(Cn2c(C)nc3c(c2=O)c2nc4ccccc4nc2n3Cc2ccco2)cc1 63.1%
O=C1/C(=C/c2coc3ccc(O)cc3c2=O)SC(=S)N1c1ccccc1 56.9%
Cc1cc(C(=O)N/N=C/c2ccc(O)c([N+](=O)[O-])c2)c(C)n1-c1ccc(F)cc1 87.3%
O=S(=O)(/C=C/c1ccccc1)NCCc1ccccn1 70%
CC1=C(C)CC2C(=O)N(c3cccc4ccccc34)C(=O)C2C1 (centres undefined) 53.5%
Clc1ccccc1CSc1nnc(-c2ccco2)c(-c2ccco2)n1 109%
O=C(Nc1ccccc1)c1nnsc1S(=O)(=O)c1ccc(Cl)cc1 68.7%
CCN(/N=C/c1ccc(N(C)C)cc1)c1nc2ccccc2[nH]1 81%
CN(C(=O)COC(=O)c1cc(-c2ccco2)nc2ccccc12)C1CCS(=O)(=O)C1 (centres undefined) 107%
O=C(Nc1ccc(Cl)cc1)Nc1nnc(/C=C/c2ccccc2)s1 91.2%
Cc1ccc(C2C3=C(Nc4[nH]n(-c5ccccc5)c(=O)c42)c2ccccc2C3=O)cc1 (centres undefined) 69%
Nc1ccc(-c2nnc(-c3ccc(-c4ccccc4)cc3)o2)cc1 65.7%
COC(=O)c1nc(NC(=O)c2ccc(C(C)(C)C)cc2)n[nH]1 69.2%
Oc1ccc(N2CCN(C(=S)NCc3ccccc3)CC2)cc1 61.1%
CCc1ccc2nc3sc(C(=O)Nc4nnc(CC)s4)c(N)c3cc2c1 90.1%
COc1ccc(OC)c(Nc2nc(-c3ccc(O)c(O)c3)cs2)c1 69.2%
COc1ccccc1C1=Nc2cccc3cccc(c23)N1 75.8%
c1ccc(CSc2nnc(-c3ccco3)n2Cc2ccccc2)cc1 53%
COCCNC(=O)Nc1ccc2nc(-c3ccco3)c(-c3ccco3)nc2c1 107%
